Test results taken from ChEMBL document CHEMBL2218924, “A broad activity screen in support of a chemogenomic map for kinase signalling research and drug discovery” (Biochem J, 2013).

Biological target: T1, Serine/threonine-protein kinase Sgk2 (Homo sapiens) (UniProt Q9HBY8)
T1 sequence (whole entry): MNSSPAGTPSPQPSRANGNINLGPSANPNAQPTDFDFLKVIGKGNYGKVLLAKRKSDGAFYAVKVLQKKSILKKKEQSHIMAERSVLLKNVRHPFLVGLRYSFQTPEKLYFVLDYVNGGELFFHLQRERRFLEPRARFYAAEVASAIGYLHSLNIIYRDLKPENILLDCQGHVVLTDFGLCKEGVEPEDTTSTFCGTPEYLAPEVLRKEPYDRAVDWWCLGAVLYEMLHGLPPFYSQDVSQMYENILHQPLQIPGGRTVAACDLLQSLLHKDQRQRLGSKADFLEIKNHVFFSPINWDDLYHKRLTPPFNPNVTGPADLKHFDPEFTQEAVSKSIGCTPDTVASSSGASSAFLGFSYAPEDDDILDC
Conditions: at 1 µM

First: COc1ccc2c(c[n+](C)c3c4cc5c(cc4ccc23)OCO5)c1OC
Second: COc1cc2ncnc(Nc3ccc(OCc4ccccc4)cc3)c2cc1OC
The residual activity of the first is higher: 130% for the first, 89% for the second.

First: c1cc(-c2cnn3cc(-c4ccc(OCCN5CCCCC5)cc4)cnc23)ccn1
Second: C[S+]([O-])c1ccc(-c2nc(-c3ccc(F)cc3)c(-c3ccncc3)[nH]2)cc1 (stereo unspecified)
The residual activity of the first is lower: 81% for the first, 114% for the second.

Going from `O=C1NC(=O)c2c1c1c3ccccc3n3c1c1c2c2ccccc2n1C1CCC3O1` to `COC(=O)[C@@]1(O)C[C@H]2O[C@]1(C)n1c3ccccc3c3c4c(c5c6ccccc6n2c5c31)C(=O)NC4`, the residual activity falls from 77% to 7%.

Going from `O=[N+]([O-])/C=C/c1ccc2c(c1)OCO2` to `O=C1Nc2ccc3ncsc3c2/C1=C/c1c[nH]cn1`, the residual activity falls from 89% to 12%.

First: O=c1[nH]c2ccccc2n1C1CCN(Cc2ccc(-c3nc4cc5[nH]cnc5cc4nc3-c3ccccc3)cc2)CC1
Second: CCn1cnc2c(Nc3cccc(Cl)c3)nc(N[C@@H]3CCCC[C@@H]3N)nc21
The residual activity of the first is higher: 100% for the first, 97% for the second.

In the case of `CC(C)(C)c1cc(C=C(C#N)C#N)cc(Br)c1O`, the residual activity is reported as 98%.

Biological target: T1, Serine/threonine-protein kinase Sgk2 (Homo sapiens)
Conditions: at 10 µM

Compared with `COc1ccc2c(c[n+](C)c3c4cc5c(cc4ccc23)OCO5)c1OC`, `COc1cc2ncnc(Nc3ccc(OCc4ccccc4)cc3)c2cc1OC` is higher in residual activity: 65% for the first, 96% for the second.

Compared with `COc1ccc2c(c1)/C(=C/c1cnc[nH]1)C(=O)N2`, `O=C1Nc2ccc3ncsc3c2/C1=C/c1c[nH]cn1` is lower in residual activity: 32% for the first, 5% for the second.

Compared with `c1cc(-c2cnn3cc(-c4ccc(OCCN5CCCCC5)cc4)cnc23)ccn1`, `C[S+]([O-])c1ccc(-c2nc(-c3ccc(F)cc3)c(-c3ccncc3)[nH]2)cc1` (stereo unspecified) is higher in residual activity: 48% for the first, 81% for the second.

Compared with `O=C1NC(=O)c2c1c1c3ccccc3n3c1c1c2c2ccccc2n1C1CCC3O1`, `COC(=O)[C@@]1(O)C[C@H]2O[C@]1(C)n1c3ccccc3c3c4c(c5c6ccccc6n2c5c31)C(=O)NC4` is lower in residual activity: 61% for the first, 1% for the second.

Compared with `O=[N+]([O-])/C=C/c1ccc2c(c1)OCO2`, `CC(C)(C)c1cc(C=C(C#N)C#N)cc(Br)c1O` is higher in residual activity: 66% for the first, 70% for the second.

Compared with `O=c1[nH]c2ccccc2n1C1CCN(Cc2ccc(-c3nc4cc5[nH]cnc5cc4nc3-c3ccccc3)cc2)CC1`, `CCn1cnc2c(Nc3cccc(Cl)c3)nc(N[C@@H]3CCCC[C@@H]3N)nc21` is lower in residual activity: 74% for the first, 65% for the second.

Biological target: T2, Serine/threonine-protein kinase Sgk3 (Homo sapiens) (UniProt Q96BR1)
T2 sequence (whole entry): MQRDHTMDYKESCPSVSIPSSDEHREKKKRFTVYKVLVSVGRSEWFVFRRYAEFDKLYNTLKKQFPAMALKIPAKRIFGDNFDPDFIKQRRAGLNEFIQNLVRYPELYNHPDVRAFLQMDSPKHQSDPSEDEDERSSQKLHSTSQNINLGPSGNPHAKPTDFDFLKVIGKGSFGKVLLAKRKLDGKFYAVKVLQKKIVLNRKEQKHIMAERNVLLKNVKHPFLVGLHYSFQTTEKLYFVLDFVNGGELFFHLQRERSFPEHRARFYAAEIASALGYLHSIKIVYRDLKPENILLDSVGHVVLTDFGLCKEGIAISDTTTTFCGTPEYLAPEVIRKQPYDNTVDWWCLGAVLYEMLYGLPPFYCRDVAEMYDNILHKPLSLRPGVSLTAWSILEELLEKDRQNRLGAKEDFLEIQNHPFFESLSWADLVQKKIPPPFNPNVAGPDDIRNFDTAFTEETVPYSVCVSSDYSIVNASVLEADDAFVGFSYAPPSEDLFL
Conditions: at 1 µM

Going from `N#C/C(=C(\N)Sc1ccc(N)cc1)c1ccccc1C(F)(F)F` to `CC(C)(C)n1nc(Cc2cccc3ccccc23)c2c(N)ncnc21`, the residual activity rises from 102% to 106%.

First: O=C1c2ccccc2-[n+]2ccc3c([nH]c4ccccc43)c21
Second: COc1cccc(-c2cc(=O)c3ccccc3o2)c1N
The residual activity of the first is lower: 99% for the first, 104% for the second.

Compared with `COc1cc2ncnc(Nc3ccc(NC(=O)c4ccccc4)cc3)c2cc1OC`, `COc1cc2ncnc(Nc3ccc(OCc4ccccc4)cc3)c2cc1OC` is higher in residual activity: 96% for the first, 115% for the second.

`CCN1/C(=C/C(C)=O)Sc2ccc(OC)cc21` and `COc1ccc2c(c1)/C(=C/c1cnc[nH]1)C(=O)N2` are the same in residual activity: 100% for the first, 100% for the second.

Going from `O=c1c2ccccc2[nH]c(=S)n1CCN1CCC(=C(c2ccc(F)cc2)c2ccc(F)cc2)CC1` to `O=c1[nH]c2ccccc2n1C1CCN(Cc2ccc(-c3nc4cc5[nH]cnc5cc4nc3-c3ccccc3)cc2)CC1`, the residual activity falls from 118% to 94%.

Compared with `c1ccc2c(-c3ccncc3)c[nH]c2c1`, `Ic1cccc(CSc2nnc(-c3ccncc3)o2)c1` is lower in residual activity: 101% for the first, 91% for the second.

First: CCCCc1c(-c2ccc(OC)cc2)[nH]c2nccnc12
Second: C[S+]([O-])c1ccc(-c2nc(-c3ccc(F)cc3)c(-c3ccncc3)[nH]2)cc1 (stereo unspecified)
The residual activity of the first is lower: 100% for the first, 120% for the second.

Going from `CC(C)[C@H](CO)Nc1nc(Nc2cc(N)cc(Cl)c2)c2ncn(C(C)C)c2n1` to `COc1cc2ncnc(Nc3ccc(O)c(Br)c3)c2cc1OC`, the residual activity rises from 98% to 99%.

Compared with `Nc1nc(Nc2ccc(S(N)(=O)=O)cc2)nn1C(=O)c1c(F)cccc1F`, `Nc1nc(Nc2ccc(S(N)(=O)=O)cc2)nn1C(=S)Nc1c(F)cccc1F` is lower in residual activity: 106% for the first, 88% for the second.

Going from `CO[C@H]1C[C@@H]2CC[C@@H](C)[C@@](O)(O2)C(=O)C(=O)N2CCCC[C@H]2C(=O)O[C@H]([C@H](C)C[C@@H]2CC[C@@H](O)[C@H](OC)C2)CC(=O)[C@H](C)/C=C(\C)[C@@H](O)[C@@H](OC)C(=O)[C@H](C)C[C@H](C)/C=C/C=C/C=C/1C` to `COC(=O)[C@@]1(O)C[C@H]2O[C@]1(C)n1c3ccccc3c3c4c(c5c6ccccc6n2c5c31)C(=O)NC4`, the residual activity falls from 112% to 47%.

Compared with `O=C1NC(=O)c2c1c1c3ccccc3n3c1c1c2c2ccccc2n1C1CCC3O1`, `O=C(O)c1ccc2c3c1cccc3c(=O)n1c3ccccc3nc21` is higher in residual activity: 98% for the first, 105% for the second.

First: O=[N+]([O-])/C=C/c1ccc2c(c1)OCO2
Second: O=C1Nc2ccc3ncsc3c2/C1=C/c1c[nH]cn1
The residual activity of the first is higher: 110% for the first, 73% for the second.

Going from `COc1ccc2c(c1)c(C1=C(c3c[nH]c4ccccc34)C(=O)NC1=O)cn2CCCN(C)C` to `COc1cc2nccc(Oc3ccc(NC(=S)NC(=O)c4ccccc4C)cc3)c2cc1OC`, the residual activity rises from 96% to 97%.

First: CCC(=O)Nc1ccc2ncnc(Nc3cccc(Br)c3)c2c1
Second: CNc1cc2c(Nc3cccc(Br)c3)ncnc2cn1
The residual activity of the first is higher: 105% for the first, 103% for the second.
